# In all, about 39,000 compounds went through this assay and about 3,300 (8.5%) were called active. For the sample, actives were picked, then their nearest neighbours and some compounds at random.
# Test system: HepG2
# Assay: cytotoxicity call (relative viability < 0.9)
# Settings: 10 µM
row,SMILES,cytotoxicity call
1,C[C@H]1CCCCO[C@H](CN(C)Cc2ccc(C(F)(F)F)cc2)[C@@H](C)CN([C@@H](C)CO)C(=O)c2cc(NC(=O)Nc3ccc4c(c3)OCO4)ccc2O1,active
2,COc1ccc(S(=O)(=O)Nc2ccc3c(c2)C(=O)N([C@@H](C)CO)C[C@H](C)[C@H](CN(C)Cc2ccc4c(c2)OCO4)OCCCC[C@@H](C)O3)cc1,inactive
3,C[C@@H]1CCCCO[C@@H](CN(C)Cc2ccccc2)[C@H](C)CN([C@H](C)CO)C(=O)c2cc(NC(=O)C3CCCCC3)ccc2O1,inactive
4,CC(C)NC(=O)N(C)C[C@@H]1Oc2cc(C#Cc3ccc(F)cc3)ccc2S(=O)(=O)N([C@@H](C)CO)C[C@@H]1C,inactive
5,C[C@@H]1CN([C@H](C)CO)C(=O)Cc2cc(NC(=O)CCN3CCOCC3)ccc2O[C@H]1CN(C)Cc1ccc2c(c1)OCO2,inactive
6,C[C@@H]1CN([C@@H](C)CO)C(=O)c2cc(NC(=O)Cc3ccccc3)ccc2O[C@@H](C)CCCCO[C@@H]1CN(C)C(=O)C1CCCCC1,inactive
7,C[C@@H]1CN([C@@H](C)CO)C(=O)Cc2cc(NC(=O)Cc3cn(C)c4ccccc34)ccc2O[C@@H]1CN(C)Cc1ccc(C(F)(F)F)cc1,active
8,C[C@H](CO)N1C[C@H](C)[C@@H](CN(C)S(=O)(=O)c2ccc(F)cc2)Oc2c(NC(=O)c3cnccn3)cccc2C1=O,inactive
9,COc1ccc(NC(=O)N(C)C[C@H]2Oc3ccc(NC(=O)Nc4cccc5ccccc45)cc3CC(=O)N([C@H](C)CO)C[C@H]2C)cc1,inactive
10,Cc1cc(C(=O)Nc2cccc3c2O[C@@H](CN(C)C(=O)NC2CCCCC2)[C@H](C)CN([C@@H](C)CO)C3=O)n(C)n1,inactive
11,C[C@@H]1CN([C@H](C)CO)C(=O)c2cc(NS(=O)(=O)c3ccc(F)cc3)ccc2O[C@H]1CN(C)C(=O)Nc1ccc(C(F)(F)F)cc1,inactive
12,C[C@H]1CCCCO[C@H](CN(C)Cc2ccccc2)[C@@H](C)CN([C@@H](C)CO)C(=O)c2cc(NC(=O)c3ccncc3)ccc2O1,inactive
13,COc1ccc(S(=O)(=O)N(C)C[C@@H]2OCCCC[C@H](C)Oc3ccc(NC(=O)Nc4ccccc4)cc3C(=O)N([C@H](C)CO)C[C@@H]2C)cc1,inactive
14,C[C@@H]1CN([C@@H](C)CO)C(=O)c2cc(NC(=O)C3CC3)ccc2O[C@@H]1CN(C)Cc1ccc(C(=O)O)cc1,inactive
15,Cc1ncsc1-c1ccc(CNC(=O)[C@@H]2C[C@@H](O)CN2C(=O)[C@H](C(C)C)N2Cc3ccccc3C2=O)cc1,inactive
16,C[C@H](CO)N1C[C@H](C)[C@@H](CN(C)C(=O)Nc2ccccc2C(F)(F)F)OCc2cnnn2CCCC1=O,inactive
17,COc1ccc(NC(=O)Nc2ccc3c(c2)C(=O)N([C@@H](C)CO)C[C@@H](C)[C@H](CN(C)Cc2ccccc2)OCCCC[C@@H](C)O3)cc1,inactive
18,C[C@H](CO)N1C[C@H](C)[C@@H](CN(C)S(=O)(=O)c2cn(C)cn2)Oc2ccc(NS(=O)(=O)c3cccs3)cc2CC1=O,inactive
19,CCCCCCCCCCCCCCCC[N+](C)(C)Cc1ccccc1.[Cl-],active
20,CCCCCS(=O)(=O)CCCCCCCCCCn1c(-c2ccc(O)cc2)c(C)c2cc(O)ccc21,active
21,Cc1noc(C)c1S(=O)(=O)Nc1ccc2c(c1)C(=O)N([C@H](C)CO)C[C@@H](C)[C@@H](CN(C)Cc1ccc3c(c1)OCO3)O2,inactive

row,SMILES,cytotoxicity call
1,CCCCCC[C@@H](O)CC=CCCCCCCCC(=O)O,inactive
2,C[C@H](CO)N1C[C@H](C)[C@H](CN(C)S(=O)(=O)c2ccccc2F)Oc2ncc(C#Cc3cccnc3)cc2C1=O,inactive
3,COc1ccccc1C#Cc1cnc2c(c1)C(=O)N([C@H](C)CO)C[C@@H](C)[C@H](CN(C)S(=O)(=O)c1cn(C)cn1)O2,active
4,Cc1ccc(S(=O)(=O)Nc2ccc3c(c2)C(=O)N([C@H](C)CO)C[C@H](C)[C@H](CN(C)C(=O)Nc2c(C)noc2C)OCCCC[C@@H](C)O3)cc1,inactive
5,O=C1O[C@H](c2ccccc2)[C@H](c2ccccc2)N2[C@H]1[C@@H](C(=O)N1CCN(c3ncccn3)CC1)[C@]1(C(=O)Nc3ccc(C#CC4(O)CCCCCC4)cc31)[C@H]2c1ccc(OCCO)cc1,inactive
6,COc1ccc(S(=O)(=O)N(C)C[C@@H]2Oc3c(NC(=O)C4CC4)cccc3C(=O)N([C@H](C)CO)C[C@H]2C)cc1,inactive
7,C[C@H](CO)N1C[C@H](C)[C@H](CN(C)Cc2ccc(C(F)(F)F)cc2)Oc2ccc(NC(=O)Nc3ccccc3)cc2CC1=O,inactive
8,Cc1ccc(S(=O)(=O)N(C)C[C@H]2OCCCC[C@@H](C)Oc3ccc(NC(=O)NC4CCCCC4)cc3C(=O)N([C@H](C)CO)C[C@H]2C)cc1,active
9,Cn1cnc(CCNC(=O)C[C@@H]2CC[C@@H]3[C@H](COC[C@@H](O)CN3C(=O)Nc3ccc(C(F)(F)F)cc3)O2)c1,inactive
10,COc1ccc(NC(=O)Nc2ccc3c(c2)CC(=O)N([C@H](C)CO)C[C@H](C)[C@@H](CN(C)Cc2ccc(Oc4ccccc4)cc2)O3)cc1,inactive
11,C=C/C=C/[C@@H]1C(=C)CN2[C@H]1[C@H](Cc1ccccc1)OC(=O)[C@@H]2Cc1ccc(-n2cc(COc3ccccc3/C=C(C)/C=C/C(=O)NO)nn2)cc1,inactive
12,C[C@@H]1CN([C@@H](C)CO)C(=O)c2cc(NS(=O)(=O)c3ccc(F)cc3)ccc2O[C@@H](C)CCCCO[C@H]1CN(C)Cc1ccc2c(c1)OCO2,inactive
13,C[C@H](CO)N1C[C@H](C)[C@@H](CN(C)Cc2ccc(C(F)(F)F)cc2)Oc2ccc(NC(=O)CCCCCC(=O)Nc3ccccc3N)cc2CC1=O,inactive
14,OC[C@H]1O[C@H]([S][Au])[C@H](O)[C@@H](O)[C@@H]1O,active
15,CC1=NNC(=O)CC1,inactive
16,CC1(C)CC[C@]2(C(=O)O[C@H]3O[C@@H](CO)[C@@H](O)[C@@H](O)[C@@H]3O)CC[C@]3(C)C(=CC[C@H]4[C@@]5(C)C[C@@H](O)[C@H](O[C@H]6O[C@H](C(=O)O)[C@@H](O)[C@@H](O)[C@@H]6O)C(C)(C)[C@@H]5CC[C@]43C)[C@@H]2C1,inactive
17,O=C(NCCO[N+](=O)[O-])c1cccnc1 [listing 2 of 2 here],inactive
18,C[C@H]1CN([C@@H](C)CO)C(=O)c2ccccc2-c2ccccc2CO[C@H]1CN(C)C(=O)Nc1cccc(F)c1,inactive
19,COc1cccc(S(=O)(=O)Nc2ccc3c(c2)[C@@H]2C[C@@H](CC(=O)NCC(F)(F)F)O[C@@H](CO)[C@@H]2O3)c1,inactive
20,O=C(NCCO[N+](=O)[O-])c1cccnc1 [listing 1 of 2 here],active
21,C[C@H]1CCCCO[C@@H](CN(C)C(=O)Nc2ccc(C(F)(F)F)cc2)[C@@H](C)CN([C@@H](C)CO)C(=O)c2cc(NS(=O)(=O)c3ccc(Cl)cc3)ccc2O1,inactive

row,SMILES,cytotoxicity call
1,C[C@@H]1CN([C@H](C)CO)C(=O)c2cccc(NC(=O)Nc3ccc(C(F)(F)F)cc3)c2O[C@H]1CN(C)Cc1ccccc1,inactive
2,C[C@H]1CCCCO[C@H](CN(C)C(=O)Nc2ccccc2)[C@@H](C)CN([C@@H](C)CO)C(=O)c2cc(NS(=O)(=O)c3ccc(Cl)cc3)ccc2O1,inactive
3,O=C(CS)NCCCCCCNC(=O)[C@@H]1C[C@@H]2C(=O)N3CCC[C@H]3C(=O)N2[C@@H]1c1cccc(OCCO)c1,inactive
4,CC(=O)O[C@H]1CC(C)(C)C[C@H]2[C@]13CO[C@@]21CC[C@H]2[C@@]4(C)CC[C@H](O[C@@H]5OC[C@H](O[C@@H]6O[C@H](CO)[C@@H](O)[C@H](O)[C@H]6O[C@@H]6OC[C@@H](O[C@@H]7O[C@H](CO)[C@@H](O)[C@H](O)[C@H]7O)[C@H](O)[C@H]6O)[C@H](O)[C@H]5O[C@@H]5O[C@H](CO)[C@@H](O)[C@H](O)[C@H]5O)[C@@](C)(CO)[C@@H]4CC[C@@]2(C)[C@]1(C)C[C@H]3O,active
5,CC(C)NC(=O)Nc1ccc2c(c1)C(=O)N([C@@H](C)CO)C[C@H](C)[C@@H](CN(C)Cc1ccc(C(=O)O)cc1)O2,inactive
6,Clc1ccc(/C=C/C2=Nc3cccc4cccc(c34)N2)cc1,inactive
7,Cc1ccc(S(=O)(=O)N(C)C[C@H]2OCCCC[C@H](C)Oc3ccc(NC(=O)Nc4c(C)noc4C)cc3C(=O)N([C@@H](C)CO)C[C@@H]2C)cc1,inactive
8,C[C@@H]1CN([C@H](C)CO)C(=O)c2cc(NC(=O)C3CCCCC3)ccc2O[C@@H]1CN(C)C(=O)Nc1ccc(C(F)(F)F)cc1,inactive
9,C[C@@H]1CN([C@@H](C)CO)S(=O)(=O)c2ccc(C3=CCCC3)cc2O[C@@H]1CN(C)C(=O)C1CCOCC1,inactive
10,C[C@@H]1CN([C@H](C)CO)C(=O)c2cccc(NC(=O)C3CCOCC3)c2O[C@H]1CN(C)S(=O)(=O)c1cccs1,inactive
11,C[C@@H]1CN([C@H](C)CO)C(=O)CCCn2nncc2CO[C@@H]1CN(C)S(=O)(=O)c1cccc(C#N)c1,inactive
12,COc1ccc(S(=O)(=O)N(C)C[C@H]2Oc3ccc(NS(=O)(=O)c4ccc(C)cc4)cc3CC(=O)N([C@H](C)CO)C[C@@H]2C)cc1,inactive
13,C[C@H](CO)N1C[C@H](C)[C@@H](CN(C)C(=O)Nc2ccccc2)Oc2cc(Br)ccc2S1(=O)=O,inactive
14,C[C@@H]1CN([C@H](C)CO)C(=O)Cc2cc(NS(=O)(=O)c3ccc(Cl)cc3)ccc2O[C@H]1CN(C)S(C)(=O)=O,inactive
15,C[C@H](CO)N1C[C@H](C)[C@H](CN(C)Cc2ccccc2)Oc2ccc(NC(=O)Nc3ccc(C(F)(F)F)cc3)cc2C1=O,active
16,Cc1ccc(S(=O)(=O)N(C)C[C@@H]2Oc3ccc(NC(=O)C4CC4)cc3CC(=O)N([C@@H](C)CO)C[C@@H]2C)cc1,active
17,COC(=O)[C@H]1[C@H](CO)[C@H]2Cn3c(cccc3=O)[C@H]2N1C(=O)C1CC1,inactive
18,CO[C@@H](CN(C)S(=O)(=O)c1ccc(C)cc1)[C@H](C)CN([C@H](C)CO)S(=O)(=O)c1cccc(Cl)c1,inactive
19,C[C@@H]1CN([C@@H](C)CO)C(=O)c2cc(NC(=O)Cc3cn(C)c4ccccc34)ccc2O[C@H]1CN(C)Cc1ccc(-c2ccccc2)cc1,inactive
20,CO[C@@H]1CN(C)C(=O)c2ccc(NC(=O)C3CC3)cc2OC[C@H](C)N(C(=O)C2CCOCC2)C[C@@H]1C,inactive
21,CCCCCN1CC=C[C@@]23O[C@@H]4C=CCOC(=O)[C@@H]4[C@H]2C(=O)N(CCCO)[C@@H]3C1=O,inactive
